A short description of assay [1]: small molecules captured by biotinylated probe aFSTL3 – biochemical, small-molecule microarray, fluorescence 635/667, stem cell growth factor project, primary screen (AID 1064).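 Note: measures binding of the biotinylated anti-FSTL3 antibody to printed compounds.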 Particulars: higher = more signal.
Assay [2] is described as follows: binders from COS7 lysate, DM2A8 probe, primary screen, torsin A project, cell lysate, small-molecule microarray, fluorescence 635/667 (AID 1065). Particulars: higher = more signal, COS7 lysate expressing mutant human TOR1A.
The nature of assay [3]: small molecules captured by biotinylated probe aFGF2 – biochemical, small-molecule microarray, fluorescence 635/667, stem cell growth factor project, primary screen (AID 1067).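 Note: measures binding of biotinylated aFGF2 protein to printed compounds on slides; z-score merges feature fluorescence and signal-to-noise across triplicate slides.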 The following applies: higher = more signal.
A short description of assay [4]: small molecules captured by biotinylated probe aFGF10 – biochemical, small-molecule microarray, fluorescence 635/667, stem cell growth factor project, primary screen (AID 1071).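 Note: score merges 667 nm spot intensity and signal to noise from triplicate slides.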 The following applies: higher = more signal.
The target in assay [5] is Neurogenic locus notch homolog protein 2 (Homo sapiens) (UniProt Q04721). Briefly: small molecules binding Notch2 protein – biochemical, small-molecule microarray, 635 nm fluorescence, stem cell growth factors, primary screen (AID 1073). The following applies: higher = more signal.
For assay [6], the target named is Pro-neuregulin-1, membrane-bound isoform (Homo sapiens) (UniProt Q02297). Kind of assay: small molecules binding neuregulin-1 protein – biochemical, small-molecule microarray, fluorescence 635/667, psychiatric disease protein project, primary screen (AID 1075).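 Note: score combines 667 nm spot fluorescence with signal to noise.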 Particulars: NRG1 binding, 635 nm fluorescence, higher = more signal.
For assay [7], the system named is Neuregulin-1 EGF-like domain. Briefly: small molecules binding NRG1 EGF domain – biochemical, small-molecule microarray, 635 nm fluorescence, primary screen (AID 1081).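 Note: binding of the protein to compounds printed on small-molecule microarray slides.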 Particulars: higher = more signal.
A short description of assay [8]: FRG1 expression reporter modulators in myotubes – cell-based, C2C12 myotubes, firefly/Renilla luciferase, luminescence, FRG1 inhibition for FSHD, primary screen (AID 1084). Particulars: FRG1 promoter luciferase, higher = more signal, called active from +8 up or from −8 down.
The nature of assay [9]: small molecules captured by biotinylated probe aFST – biochemical, small-molecule microarray, fluorescence 635/667, stem cell growth factor project, primary screen (AID 1086).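 Note: score merges 667 nm fluorescence with signal-to-noise of each printed compound spot.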 Particulars: higher = more signal.
Assay [10] in a line: binders of probe aHhip on microarray, primary screen, stem cell growth factor project, biochemical, small-molecule microarray, fluorescence 635/667 (AID 1087).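 Note: score merges spot fluorescence at 667nm with spot signal to noise ratio.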 The following applies: higher = more signal.
The subject of assay [11] is PRMT1 (protein arginine N-methyltransferase 1). Kind of assay: small molecules binding arginine methyltransferase PRMT1 – biochemical, small-molecule microarray, 635 nm fluorescence, primary screen (AID 1088).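 Note: binding of Prmt1 protein to compounds spotted on small-molecule microarray slides.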 The following applies: higher = more signal.
The nature of assay [12]: growth effects on S. cerevisiae YJM789 – YJM789 clinical isolate, OD600, 24 h, basal, primary screen (AID 1089).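 Note: growth of clinical yeast isolate S. cerevisiae YJM 789 seeded 1000 cells per well; test concentration not given here.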 The following applies: higher = more signal, called active from +8 up or from −8 down.
Assay [13] can be described thus: S. pombe growth modifiers, basal conditions – strain 972, OD600, 24 h, no modulator, primary screen (AID 1090).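 Note: basal condition with compound alone and no growth modifier present; test concentration not given here.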 The following applies: S. pombe 972 growth, higher = more signal, called active from +8 up or from −8 down.
Assay [14] in a line: budding yeast growth modifiers under rapamycin – strain BY4716, OD600, 96 h, primary screen (AID 1091). Note: test concentration not given here. Particulars: S. cerevisiae BY4716 + rapamycin, higher = more signal, called active from +8 up or from −8 down.
Assay [15] addresses Torsin-1A-interacting protein 2 (Homo sapiens) (UniProt Q8NFQ8). Briefly: small molecules binding lysate-expressed LULL1 – cell lysate, human LULL1 lysate, 635/667 nm fluorescence, primary screen (AID 1092).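 Note: score merges per-feature 667 nm fluorescence with signal-to-noise.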 Particulars: small-molecule microarray, hLULL1 lysate binding, 635 nm fluorescence; higher = more signal.
A short description of assay [16]: optical density change of DRC41 E. coli – strain DRC41, OD650, 24 h, E. coli filamentation project, primary screen (AID 1093).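 Note: MC1000 strain lacking acrAB efflux and sulA so SOS filamentation is blocked; test concentration not given here.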 The following applies: E. coli DRC41 growth, higher = more signal, called active from +8 up or from −8 down.
The nature of assay [17]: probe aLefty2 binding to arrayed compounds – biochemical, biotinylated probe, 635/667 nm fluorescence, primary screen (AID 1094).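 Note: score merges spot fluorescence near 667 nm with spot signal-to-noise ratio.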 Particulars: small-molecule microarray, higher = more signal.
The test system of assay [18] is Noggin (protein binding on small-molecule microarray). Briefly: small molecules binding Noggin protein – biochemical, 635/667 nm fluorescence, primary screen (AID 1095).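 Note: score merges 667 nm feature fluorescence with signal to noise over triplicate slides.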 The following applies: 635 nm fluorescence, higher = more signal.
The target of assay [19] is Neurogenic locus notch homolog protein 3 (Homo sapiens) (UniProt Q9UM47). Briefly: small molecules binding NOTCH3 protein – biochemical, 635/667 nm fluorescence, primary screen (AID 1096). Particulars: small-molecule microarray, 635 nm fluorescence, higher = more signal.
The nature of assay [20]: probe aEGFR binding to arrayed compounds – biochemical, biotinylated probe, 635/667 nm fluorescence, primary screen (AID 1097).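 Note: probe is a biotinylated anti-EGFR antibody binding compounds printed on slides; score combines fluorescence near 667 nm and signal to noise of each spot.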 The following applies: small-molecule microarray, higher = more signal.

Data on five compounds can be found in PubChem BioAssay.

Active and inactive are the calls of the source.

Neurogenic locus notch homolog protein 3 (Homo sapiens), sequence (Q9UM47 whole entry, looked up): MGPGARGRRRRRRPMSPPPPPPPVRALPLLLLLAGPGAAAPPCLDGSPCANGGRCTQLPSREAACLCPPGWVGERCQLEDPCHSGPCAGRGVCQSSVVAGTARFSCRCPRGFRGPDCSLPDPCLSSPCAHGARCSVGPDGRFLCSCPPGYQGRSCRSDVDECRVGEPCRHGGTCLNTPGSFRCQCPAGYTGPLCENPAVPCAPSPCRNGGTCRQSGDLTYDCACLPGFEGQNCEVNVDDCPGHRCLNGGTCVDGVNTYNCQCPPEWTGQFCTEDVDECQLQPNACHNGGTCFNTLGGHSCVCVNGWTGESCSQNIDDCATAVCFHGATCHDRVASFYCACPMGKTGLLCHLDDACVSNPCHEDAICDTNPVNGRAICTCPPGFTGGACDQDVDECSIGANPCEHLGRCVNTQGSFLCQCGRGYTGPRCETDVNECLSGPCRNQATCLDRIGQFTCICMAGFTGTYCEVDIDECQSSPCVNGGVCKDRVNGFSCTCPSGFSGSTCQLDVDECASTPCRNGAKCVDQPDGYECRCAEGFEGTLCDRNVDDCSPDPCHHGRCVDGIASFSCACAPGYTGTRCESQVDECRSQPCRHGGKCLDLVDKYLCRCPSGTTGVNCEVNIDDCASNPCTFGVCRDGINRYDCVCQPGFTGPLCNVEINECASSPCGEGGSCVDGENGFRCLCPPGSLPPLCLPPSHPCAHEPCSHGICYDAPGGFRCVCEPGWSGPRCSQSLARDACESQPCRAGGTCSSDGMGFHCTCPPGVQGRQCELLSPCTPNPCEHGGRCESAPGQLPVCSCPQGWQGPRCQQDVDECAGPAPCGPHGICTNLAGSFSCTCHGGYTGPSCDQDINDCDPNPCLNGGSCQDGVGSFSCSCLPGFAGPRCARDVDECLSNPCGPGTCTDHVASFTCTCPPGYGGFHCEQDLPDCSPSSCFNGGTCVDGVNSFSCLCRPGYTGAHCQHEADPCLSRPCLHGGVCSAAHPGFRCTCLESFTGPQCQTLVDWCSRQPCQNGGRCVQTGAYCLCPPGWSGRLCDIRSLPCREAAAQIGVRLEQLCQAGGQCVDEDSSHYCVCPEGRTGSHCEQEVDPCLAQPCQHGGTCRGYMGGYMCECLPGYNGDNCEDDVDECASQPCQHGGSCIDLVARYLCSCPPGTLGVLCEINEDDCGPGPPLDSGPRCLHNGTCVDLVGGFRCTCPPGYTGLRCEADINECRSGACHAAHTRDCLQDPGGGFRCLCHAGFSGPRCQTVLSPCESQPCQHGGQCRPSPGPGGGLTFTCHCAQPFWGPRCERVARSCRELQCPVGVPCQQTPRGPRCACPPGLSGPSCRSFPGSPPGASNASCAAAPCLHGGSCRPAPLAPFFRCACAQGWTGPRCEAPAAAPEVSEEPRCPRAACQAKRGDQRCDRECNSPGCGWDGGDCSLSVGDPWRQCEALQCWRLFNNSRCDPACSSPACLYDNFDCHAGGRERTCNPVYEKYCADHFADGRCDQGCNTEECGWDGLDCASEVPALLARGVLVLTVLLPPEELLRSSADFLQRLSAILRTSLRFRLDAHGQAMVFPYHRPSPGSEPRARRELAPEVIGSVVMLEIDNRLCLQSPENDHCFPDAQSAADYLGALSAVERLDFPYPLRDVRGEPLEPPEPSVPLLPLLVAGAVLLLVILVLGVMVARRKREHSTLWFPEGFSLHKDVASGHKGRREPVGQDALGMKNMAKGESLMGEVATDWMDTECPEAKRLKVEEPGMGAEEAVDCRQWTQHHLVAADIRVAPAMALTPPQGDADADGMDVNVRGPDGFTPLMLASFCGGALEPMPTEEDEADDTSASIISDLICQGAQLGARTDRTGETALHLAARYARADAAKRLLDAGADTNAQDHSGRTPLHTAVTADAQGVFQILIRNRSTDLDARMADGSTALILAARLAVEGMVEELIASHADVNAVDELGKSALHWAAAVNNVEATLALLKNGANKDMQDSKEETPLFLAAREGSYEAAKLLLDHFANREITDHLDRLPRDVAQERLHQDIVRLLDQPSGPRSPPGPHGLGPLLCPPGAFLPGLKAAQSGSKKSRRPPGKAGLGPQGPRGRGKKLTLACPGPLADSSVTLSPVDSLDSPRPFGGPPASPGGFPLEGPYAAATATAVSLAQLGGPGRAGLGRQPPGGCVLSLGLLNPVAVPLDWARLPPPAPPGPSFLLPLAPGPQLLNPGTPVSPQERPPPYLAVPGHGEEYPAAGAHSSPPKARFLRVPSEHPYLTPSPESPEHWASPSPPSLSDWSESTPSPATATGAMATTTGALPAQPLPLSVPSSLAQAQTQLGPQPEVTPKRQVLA
Neurogenic locus notch homolog protein 2 (Homo sapiens), sequence (Q04721 whole entry, looked up, canonical isoform): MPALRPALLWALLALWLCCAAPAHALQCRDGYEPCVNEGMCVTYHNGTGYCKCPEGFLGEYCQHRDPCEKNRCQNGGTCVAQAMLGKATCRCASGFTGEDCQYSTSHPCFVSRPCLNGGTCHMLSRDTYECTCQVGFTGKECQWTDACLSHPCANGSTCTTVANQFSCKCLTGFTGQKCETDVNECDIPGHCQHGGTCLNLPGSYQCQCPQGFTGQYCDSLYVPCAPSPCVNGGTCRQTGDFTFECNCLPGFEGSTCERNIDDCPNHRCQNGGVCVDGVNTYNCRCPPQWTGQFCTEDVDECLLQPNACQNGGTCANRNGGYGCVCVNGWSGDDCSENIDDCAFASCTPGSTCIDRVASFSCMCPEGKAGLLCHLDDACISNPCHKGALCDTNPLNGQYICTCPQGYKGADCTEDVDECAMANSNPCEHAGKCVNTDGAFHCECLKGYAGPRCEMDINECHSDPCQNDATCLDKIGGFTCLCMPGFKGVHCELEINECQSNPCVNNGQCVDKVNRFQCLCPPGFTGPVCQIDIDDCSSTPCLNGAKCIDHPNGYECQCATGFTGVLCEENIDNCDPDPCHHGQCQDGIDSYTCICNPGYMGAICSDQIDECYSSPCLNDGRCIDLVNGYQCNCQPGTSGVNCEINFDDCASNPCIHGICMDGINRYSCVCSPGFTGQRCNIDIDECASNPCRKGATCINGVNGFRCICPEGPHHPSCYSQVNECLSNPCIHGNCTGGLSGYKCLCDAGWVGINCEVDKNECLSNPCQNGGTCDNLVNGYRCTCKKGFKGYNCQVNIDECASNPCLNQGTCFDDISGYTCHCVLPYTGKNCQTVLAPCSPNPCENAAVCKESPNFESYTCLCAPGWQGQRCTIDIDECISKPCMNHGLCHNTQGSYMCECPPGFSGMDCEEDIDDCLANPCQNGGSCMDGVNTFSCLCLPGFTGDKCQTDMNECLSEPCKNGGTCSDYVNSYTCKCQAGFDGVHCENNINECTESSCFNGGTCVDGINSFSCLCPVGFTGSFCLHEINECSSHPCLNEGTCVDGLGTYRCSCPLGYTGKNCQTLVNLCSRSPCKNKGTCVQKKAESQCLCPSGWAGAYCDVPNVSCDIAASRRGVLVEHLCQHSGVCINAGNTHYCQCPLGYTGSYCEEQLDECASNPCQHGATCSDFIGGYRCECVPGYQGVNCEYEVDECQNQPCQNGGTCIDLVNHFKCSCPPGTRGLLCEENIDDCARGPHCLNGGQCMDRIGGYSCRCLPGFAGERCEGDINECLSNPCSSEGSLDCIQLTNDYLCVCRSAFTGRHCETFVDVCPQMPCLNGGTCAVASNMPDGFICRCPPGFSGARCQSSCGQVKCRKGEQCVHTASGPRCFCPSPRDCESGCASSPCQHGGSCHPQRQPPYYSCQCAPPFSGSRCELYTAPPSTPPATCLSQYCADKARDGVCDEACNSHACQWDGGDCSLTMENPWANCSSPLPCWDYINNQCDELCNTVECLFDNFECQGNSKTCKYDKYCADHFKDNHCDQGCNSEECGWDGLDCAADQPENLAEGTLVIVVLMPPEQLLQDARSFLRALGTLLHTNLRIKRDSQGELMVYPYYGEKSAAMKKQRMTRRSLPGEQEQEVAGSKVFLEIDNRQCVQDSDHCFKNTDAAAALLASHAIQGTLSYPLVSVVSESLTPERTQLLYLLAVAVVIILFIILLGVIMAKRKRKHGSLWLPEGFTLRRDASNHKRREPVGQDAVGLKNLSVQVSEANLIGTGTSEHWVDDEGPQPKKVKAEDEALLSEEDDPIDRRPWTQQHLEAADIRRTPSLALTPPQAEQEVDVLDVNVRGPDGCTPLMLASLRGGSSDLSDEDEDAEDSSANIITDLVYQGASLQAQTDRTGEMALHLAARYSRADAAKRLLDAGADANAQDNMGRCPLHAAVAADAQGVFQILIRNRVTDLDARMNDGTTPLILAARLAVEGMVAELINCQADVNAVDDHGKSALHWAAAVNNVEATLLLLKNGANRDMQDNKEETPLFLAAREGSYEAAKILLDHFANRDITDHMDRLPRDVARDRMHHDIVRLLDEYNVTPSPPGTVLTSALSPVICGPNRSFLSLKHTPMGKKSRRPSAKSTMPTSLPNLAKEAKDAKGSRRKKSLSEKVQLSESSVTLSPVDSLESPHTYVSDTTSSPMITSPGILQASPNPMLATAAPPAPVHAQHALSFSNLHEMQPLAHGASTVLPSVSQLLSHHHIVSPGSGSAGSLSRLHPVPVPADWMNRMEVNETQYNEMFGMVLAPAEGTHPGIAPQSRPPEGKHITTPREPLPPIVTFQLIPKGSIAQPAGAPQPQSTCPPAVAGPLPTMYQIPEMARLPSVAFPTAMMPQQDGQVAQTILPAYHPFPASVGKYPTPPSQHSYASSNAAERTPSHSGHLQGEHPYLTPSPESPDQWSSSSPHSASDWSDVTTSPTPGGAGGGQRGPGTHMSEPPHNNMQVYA

With `CCN1C(=O)[C@@H]2[C@H]3C(=CC[C@@H]2C1=O)C1(OCCCO1)[C@H]1O[C@H]1[C@H]3O`, the composite z-score in assay [1] is -0.418; in assay [2] it was 0.771; in assay [3], -0.076; in assay [4], 1.04; in assay [5], 1.17; in assay [6] it was 0.692. The composite z-score in assay [7] was 1.19; in [9] it was 0.404; in [10], -0.236; in [11], 1.44; in assay [15], 0.899; in assay [17], -0.16. Moreover, the composite z-score in [18] was 0.643; in [19], 1.07; in assay [20], 0.0043. For the same compound, the z-score in assay [8] was 7.42 (inactive); in assay [12], 1.17 (inactive); in assay [13], -6.63 (inactive); in assay [14], 1.66 (inactive); in assay [16], -0.0556 (inactive).
With `O=C1[C@H]2[C@H]3[C@H](O)[C@H](O)CC(=NOCc4ccccc4)[C@@H]3CC[C@H]2C(=O)N1C[C@@H]1CCCO1`, the composite z-score was -0.278 in assay [1]; -0.22 in assay [2]; -0.116 in assay [3]; -0.125 in [4]; 0.176 in assay [5]; 0.0461 in assay [6]. Besides, the composite z-score is -0.288 in assay [7]; 0.271 in assay [9]; -0.27 in [10]; -0.423 in [11]; 0.292 in [15]; -0.114 in assay [17]. The composite z-score in assay [18] was 0.228; in assay [19] it was 0.237; in assay [20] it was -0.0151. The z-score is 1.36 (inactive) in [8]; -0.857 (inactive) in [12]; 0.767 (inactive) in assay [13]; -0.369 (inactive) in assay [14]; 1.27 (inactive) in assay [16].
In the case of `CC(C)=CCCC(C)=CCON=C1C[C@@H](O)[C@@H](O)[C@@H]2[C@@H]3C(=O)N(C(C)(C)C)C(=O)[C@@H]3CC[C@H]12`, the composite z-score is -0.28 in assay [1]; -0.0211 in [2]; 0.0122 in assay [3]; 0.406 in [4]; 0.591 in assay [5]; 0.0095 in [6]. Besides, the composite z-score in assay [7] was 0.744; in assay [9], -0.0538; in [10], -0.0994; in assay [11] it was 0.64; in [15], 0.312; in [17], -0.138. The composite z-score in [18] was 0.919; in assay [19], 0.539; in assay [20] it was -0.0466. Also, the z-score in [8] is 0.132 (inactive); in [12], 0.0423 (inactive); in assay [13], 0.473 (inactive); in [14], -0.656 (inactive); in assay [16], 0.281 (inactive).
`CON=C[C@@H](C)[C@H](OCc1ccccc1)C(C)C`: the composite z-score in [1] was 0.797; in [2], 0.0789; in assay [3], -0.138; in assay [4], -0.0499; in assay [5] it was -0.12; in assay [6], -0.575. Besides, the composite z-score is -0.502 in assay [7]; -0.0062 in [9]; 0.0373 in assay [10]; -1.25 in assay [11]; -0.618 in [15]; -0.149 in assay [17]. Further, the composite z-score in [18] is 0.314; in assay [19], -0.154; in assay [20], -0.158. The z-score in assay [8] is 0.538 (inactive); in assay [12], 0.0195 (inactive); in [13] it was -0.596 (inactive); in [14] it was 0.772 (inactive); in assay [16] it was -0.718 (inactive).
For the compound `CCOC(=O)[C@H](Cc1ccccc1)NC(=O)CCC1CC(OC(=O)NCc2ccc3c(c2)OCO3)CC2(CCCC(COC(=O)NCCc3ccccc3OC)O2)O1` (stereo not given in full), the composite z-score in assay [1] was -0.259; in assay [2] it was 0.058; in assay [3] it was -0.147; in assay [4] it was 0.471; in assay [5], 1.26; in assay [6] it was 1.04. Also, the composite z-score was 1.1 in assay [7]; 0.569 in assay [9]; 0.141 in assay [10]; 1.49 in assay [11]; 2.67 in assay [15]; -0.112 in assay [17]. The composite z-score in [18] was determined as 0.679; in assay [19] it was 1.08; in assay [20], 0.0287. In addition, the z-score in assay [8] is 1.04 (inactive); in assay [12], 0.163 (inactive); in [13] it was 1.07 (inactive); in [14], 1.52 (inactive); in [16], -0.324 (inactive).
